# Experimental data published in PubChem BioAssay (EPA / NIEHS).
# Several values for one entry are separate records, joined by “and”; a condition that tells them apart may be missing. Equal entries are not always repeated. Records with an inconclusive call do not appear. A structure can be active in one record and inactive in another. Activity calls are given as the source filed them. How the source made its calls, unless noted: active means hit-call score of the fitted dose curve at least 0.9, where 1 is the maximum; inactive means score below 0.9.
# Legend:
# [1] = read-out: Actin alpha 1 (ACTA1), ACTA1 (gene 58); experiment: BSK_MyoF_ACTA1: BioMAP Diversity Plus: MyoF Assay for Actin alpha 1 (ACTA1) Biomarker Activity (AID 2284244); conditions: primary human lung fibroblasts
# Outline: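 alpha-SMA levels read by ELISA against DMSO baseline, 24 h post-dose, in primary human lung fibroblasts. Parallel cultures stained with 0.1% SRB after 10% TCA fixation (560 nm) to flag overt cytotoxicity.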
# [2] = read-out: Interleukin 2 (IL2), IL2 (gene 3558); experiment: BSK_BT_xIL2: BioMAP Diversity Plus: BT Assay for Interleukin 2 (IL2) Biomarker Activity (AID 2284245); conditions: primary human B cells with PBMC
# Outline: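 Secreted IL-2 was read by Luminex xMAP from B cells co-cultured with PBMC (human primary) 24 h post-dosing; activity was analysed as gain of signal relative to DMSO vehicle.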
# [3] = read-out: Basic fibroblast growth factor (bFGF), FGF2 (gene 2247); experiment: BSK_MyoF_bFGF: BioMAP Diversity Plus: MyoF Assay for Basic fibroblast growth factor (bFGF) Biomarker Activity (AID 2284246); conditions: primary human lung fibroblasts
# Outline: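 bFGF was measured by ELISA in primary human lung fibroblasts 24 h after chemical addition. Signal was analysed as positive-direction change relative to DMSO baseline.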
# [4] = read-out: Collagen IV, COL4A1 (gene 1282); experiment: BSK_MyoF_CollagenIV: BioMAP Diversity Plus: MyoF Assay for Collagen IV Biomarker Activity (AID 2284247); conditions: primary human lung fibroblasts
# Outline: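 Collagen IV quantified by ELISA in human lung fibroblast cultures 24 h after chemical treatment, with DMSO as baseline. Parallel SRB staining (0.1% SRB after TCA fixation, 560 nm) flags overt cytotoxicity.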
# [5] = CCTE_Mundy_HCI_hNP1_Casp3_7: CCTE's Caspase-Glo 3/7 Assay in human neuroprogenitor cells for Apoptosis, Mundy Lab (AID 2284240)
# Outline: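 Neuroepithelial-lineage stem cells from WA09 embryonic cells were treated with chemicals after 40–44 h of culture. Twenty-four hours later, caspase-3/7 activation was detected luminescently after a 30 min room-temperature reagent step, with DMSO as baseline.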
# [6] = CCTE_Mundy_HCI_hNP1_CellTiter: CCTE's Cell Titer-Glo 2 Assay in human neuroprogenitor cells for Viability, Mundy Lab (AID 2284241; active means hit-call score of the fitted dose curve at least 0.9, where 1 is the maximum;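 further: a hit is a drop in ATP luminescence versus DMSO meaning reduced viability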)
# Outline: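 Measures ATP content in human neural progenitors derived from WA09 embryonic cells. Read-out at 26.5 hours after dosing, with DMSO serving as the negative control and baseline.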
# [7] = read-out: Monokine induced gamma interferon (MIG), CXCL9 (gene 4283); experiment: BSK_KF3CT_MIG: BioMAP Diversity Plus: KF3CT Assay for Monokine induced gamma interferon (MIG) Biomarker Activity (AID 2284248); conditions: primary human keratinocytes with fibroblasts
# Outline: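 Parallel cultures were stained with SRB (560 nm) to check cytotoxicity. MIG was quantified by ELISA in a primary human skin keratinocyte/fibroblast co-culture 24 h post-dosing, with gain of signal fitted relative to DMSO.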
# [8] = read-out: Collagen I, COL1A1 (gene 1277); experiment: BSK_hDFCGF_CollagenI: BioMAP Diversity Plus: hDFCGF Assay for Collagen I Biomarker Activity (AID 2284250); conditions: primary human foreskin fibroblasts
# Outline: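 Collagen I quantified by ELISA 24 h after chemical dosing of human dermal fibroblast primary cells, with parallel SRB staining (0.1%, TCA-fixed, 560 nm) for overt cytotoxicity.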
# [9] = read-out: Interferon-inducible T-cell alpha chemoattractant (ITAC), CXCL11 (gene 6373); experiment: BSK_hDFCGF_ITAC: BioMAP Diversity Plus: hDFCGF Assay for Interferon-inducible T-cell alpha chemoattractant (ITAC) Biomarker Activity (AID 2284251); conditions: primary human foreskin fibroblasts
# Outline: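 Chemical dosing of primary human foreskin fibroblast cultures preceded ELISA measurement of I-TAC at 24 h. Response was analysed in the positive direction using DMSO as baseline, while parallel SRB staining measured cytotoxicity.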
structure (smiles),measurement,setting,value
C=C(C)C(=O)OCC(CC)(COC(=O)C(=C)C)COC(=O)C(=C)C,AC50,[1],10.5 µM (active)
same,AC50,[2],19.7 µM (active)
same,AC50,[3],29.4 µM (active)
same,AC50,[4],14.6 µM (active)
CC(C=O)Cc1ccc(C(C)(C)C)cc1 (centres undefined),AC50,[1],31.6 µM (active)
same,outcome,[2],inactive
same,outcome,[3],inactive
same,outcome,[4],inactive
CN(C)CCOC(C)(c1ccccc1)c1ccccn1 (centres undefined),outcome,[5],inactive
CCCCCC(C=O)=Cc1ccccc1,AC50,[1],29.5 µM (active)
same,outcome,[2],inactive
same,outcome,[3],inactive
same,outcome,[4],inactive
c1ccc(CCc2ccccc2)cc1,AC50,[1],13.7 µM (active)
same,outcome,[2],inactive
same,AC50,[3],30.4 µM (active)
same,AC50,[4],31.5 µM (active)
CCN(CC)C(=O)N(CC)CC,outcome,[1],inactive
same,outcome,[2],inactive
same,outcome,[3],inactive
same,outcome,[4],inactive
CN(c1nccc(=O)[nH]1)C1CCN(c2nc3ccccc3n2Cc2ccc(F)cc2)CC1,outcome,[1],inactive
same,AC50,[2],9.2 µM (active)
same,outcome,[3],inactive
same,outcome,[4],inactive
O=C1OC[C@H](Cc2cccc(O)c2)[C@H]1Cc1cccc(O)c1,outcome,[1],inactive
same,outcome,[2],inactive
same,outcome,[3],inactive
same,outcome,[4],inactive
CCCCN(CCCC)C(=O)N(CCCC)CCCC,AC50,[1],6.35 µM (active)
same,AC50,[2],32.5 µM (active)
same,AC50,[3],10.1 µM (active)
same,AC50,[4],8.89 µM (active)
c1ccc(Oc2ccccc2)cc1,outcome,[1],inactive
same,outcome,[2],inactive
same,outcome,[3],inactive
same,outcome,[4],inactive
COCCc1ccc(OCC(O)CNC(C)C)cc1 (centres undefined),outcome,[5],inactive
same,AC50,[6],2.98 µM (active)
CCCCOC(=O)CCCCCCCC(=O)OCCCC,outcome,[1],inactive
same,outcome,[2],inactive
same,outcome,[3],inactive
same,outcome,[4],inactive
O=CN1CCOCC1,outcome,[7],inactive
same,outcome,[8],inactive
same,outcome,[9],inactive
IC(I)I,outcome,[1],inactive
same,outcome,[2],inactive
same,outcome,[3],inactive
same,outcome,[4],inactive
CC(=O)Nc1ccc(C(=O)CCl)cc1,AC50,[1],20 µM (active)
same,AC50,[2],5.57 µM (active)
same,AC50,[3],32.5 µM (active)
same,AC50,[4],16.9 µM (active)
CCOC(=O)C(C#N)=C(c1ccccc1)c1ccccc1,outcome,[7],inactive
same,outcome,[8],inactive
same,AC50,[9],26.1 µM (active)
same,outcome,[9],inactive
CC1(C)CCC[C@]2(C)[C@H]3CCO[C@]3(C)CC[C@@H]12,AC50,[7],36.6 µM (active) and 36.2 µM (active)
same,AC50,[8],18.7 µM (active)
same,outcome,[8],inactive
same,AC50,[9],30.5 µM (active) and 30.9 µM (active)
C=CC(C)(O)CCC=C(C)C (centres undefined),outcome,[7],inactive
same,outcome,[8],inactive
same,outcome,[9],inactive
CC(C)(C)CC(C)(C)c1ccc(OCCOCC[N+](C)(C)Cc2ccccc2)cc1,AC50,[1],8.1 µM (active)
same,AC50,[2],6.28 µM (active)
same,AC50,[3],8.49 µM (active)
same,AC50,[4],8.51 µM (active)
C[C@@H]1CCN(C(=O)[C@H](CCCN=C(N)N)NS(=O)(=O)c2cccc3c2NC[C@H](C)C3)[C@@H](C(=O)O)C1,outcome,[1],inactive
same,outcome,[2],inactive
same,outcome,[3],inactive
same,outcome,[4],inactive
C=C(C)C(=O)OCCOCCOCCOC(=O)C(=C)C,outcome,[1],inactive
same,outcome,[2],inactive
same,outcome,[3],inactive
same,outcome,[4],inactive
CCCCCCC(CO)CCCC (centres undefined),AC50,[7],35.5 µM (active)
same,AC50,[8],36.4 µM (active) and 30.8 µM (active)
same,AC50,[9],33.1 µM (active) and 34.8 µM (active)
CCC(C)c1cc([N+](=O)[O-])cc([N+](=O)[O-])c1OC(=O)OC(C)C (centres undefined),AC50,[1],8.46 µM (active)
same,AC50,[2],20 µM (active)
same,AC50,[3],27.7 µM (active)
same,AC50,[4],20 µM (active)
COc1ccc(OC)c(N=Nc2c(O)ccc3ccccc23)c1,AC50,[1],10.5 µM (active)
same,outcome,[2],inactive
same,AC50,[3],20 µM (active)
same,outcome,[4],inactive
CCCCCCCCCCCCCCCC(=O)OC/C=C(C)/C=C/C=C(C)/C=C/C1=C(C)CCCC1(C)C,outcome,[1],inactive
same,outcome,[2],inactive
same,outcome,[3],inactive
same,outcome,[4],inactive
C1=CC2C3C=CC(C3)C2C1 (centres undefined),outcome,[1],inactive
same,outcome,[2],inactive
same,outcome,[3],inactive
same,outcome,[4],inactive
O=C(Nc1ccc2c(O)c(N=Nc3ccc(N=Nc4ccc(S(=O)(=O)O)cc4)cc3)c(S(=O)(=O)O)cc2c1)c1ccccc1,outcome,[7],inactive
same,outcome,[8],inactive
same,AC50,[9],32.3 µM (active) and 27.1 µM (active)
C=C(C)[C@H]1CC=C(C)C(=O)C1,outcome,[1],inactive
same,outcome,[2],inactive
same,outcome,[3],inactive
same,outcome,[4],inactive
O=C1c2ccccc2C(=O)c2c(O)ccc(O)c21,outcome,[1],inactive
same,AC50,[2],3.97 µM (active)
same,outcome,[3],inactive
same,outcome,[4],inactive
CN(C)C(=S)SC(=S)N(C)C,AC50,[1],36.6 µM (active)
same,AC50,[2],0.432 µM (active)
same,AC50,[3],31.9 µM (active)
same,outcome,[4],inactive
CC(C)(N=C=O)c1cccc(C(C)(C)N=C=O)c1,outcome,[1],inactive
same,outcome,[2],inactive
same,outcome,[3],inactive
same,outcome,[4],inactive
Clc1cc(Cl)c(-c2c(Cl)c(Cl)cc(Cl)c2Cl)cc1Cl,AC50,[1],4.98 µM (active)
same,AC50,[2],4.55 µM (active)
same,outcome,[3],inactive
same,outcome,[4],inactive
CC(=O)C1(C)CC2=C(CCCC2(C)C)CC1C (centres undefined),AC50,[1],13.1 µM (active)
same,outcome,[2],inactive
same,AC50,[3],29.3 µM (active)
same,AC50,[4],11.9 µM (active)
CC(CN=Cc1ccccc1O)N=Cc1ccccc1O (centres undefined),outcome,[7],inactive
same,outcome,[8],inactive
same,outcome,[9],inactive
CN(C)C(=O)Nc1ccc(Oc2ccc(Cl)cc2)cc1,outcome,[1],inactive
same,AC50,[2],20 µM (active)
same,outcome,[3],inactive
same,outcome,[4],inactive
CC1(C)C2=CCCC(C)(C)[C@]23CC[C@H]1C3,AC50,[1],30.9 µM (active)
same,outcome,[2],inactive
same,outcome,[3],inactive
same,outcome,[4],inactive
